Assay results: PubChem BioAssay AID488784 (Sanford-Burnham Center for Chemical Genomics, 2010)
Among all 1,000 compounds or so, about 700 (70%) were called active. Rule as the data show it: active = inhibition above about 50%; inactive = the rest. So high a share suggests a set chosen from earlier hits. Only a sample is shown.

Assay: CASP1-PYCARD signaling inhibition in yeast, confirmatory test, counterassay for NLRP3 inhibitor program, one-dose (AID 488784)
Conditions: yeast expressing Caspase-1-ASC, luminescence counter screen; at 10 µM; hits give high values

Question: Which inhibition does the source give for `CCCCCCCCCCCCn1ccc(=N)cc1` here?
Answer: 59% (active)

Question: With `Cc1cc2ccccn2c1C(C[N+](=O)[O-])c1c(F)cccc1Cl` (centres undefined) as the molecule, how does the inhibition read?
Answer: 12.2% (inactive)

Question: With `O=C1/C(=C\c2ccc3c(c2)OCO3)N2CCC1CC2` as the molecule, how does the inhibition read?
Answer: 60.4% (active)

Question: With `Cc1ccc(-c2nc3ccccc3c(=O)n2-c2ccc(Br)cn2)cc1` as the molecule, how does the inhibition read?
Answer: 44% (inactive)
